As a reminder, the AC50 is the concentration giving half of the maximal activity seen.

Values joined by “and” are separate entries in the source; they are usually repeats but may differ in a detail not shown here. Identical values can stand only once. Inconclusive results are not listed. The source holds several records for some structures; these can differ, active in one and inactive in another. Active and inactive are the calls of the source. Rule for the calls, unless noted: active = hit-call score of the fitted dose curve at least 0.9, where 1 is the maximum; inactive = score below 0.9.

Assay [1] in a line: CCTE_Mundy_HCI_Cortical_NOG_BPCount: CCTE's Neurite Outgrowth Assay in rat cortical cells for Branch Point Count, Mundy Lab (AID 2284237).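 For AC50: branch points counted about two days after chemical exposure.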 In short, it runs like this:
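Measured 50.33 h after dosing, this morphology endpoint uses rat primary cortical cultures labelled for betaIII-tubulin. Branch points are quantified by high-content imaging, with DMSO as negative control and baseline.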

Assay [2] is described as follows: CCTE_Mundy_HCI_hNP1_Casp3_7: CCTE's Caspase-Glo 3/7 Assay in human neuroprogenitor cells for Apoptosis, Mundy Lab (AID 2284240). In short, it runs like this:
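Apoptosis is scored by activated caspase-3/7 luminescence in WA09-derived neural progenitor cells, measured 26.5 h after chemical dosing. Values represent gain of signal relative to DMSO vehicle.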

Assay [3] in a line: CCTE_Mundy_HCI_hNP1_CellTiter: CCTE's Cell Titer-Glo 2 Assay in human neuroprogenitor cells for Viability, Mundy Lab (AID 2284241; active = hit-call score of the fitted dose curve at least 0.9, where 1 is the maximum). In short, it runs like this: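 Human neural progenitor cells (hNP1, WA09-derived) were plated on poly-L-ornithine/laminin and grown 40 to 44 hours at 37 °C, 5% CO2 before chemical addition. Twenty-four hours later, ATP was measured by CellTiter-Glo luminescence; loss of signal versus DMSO indicates reduced viability.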
On the technique in general: ATP-based viability assays read luminescence as a measure of living cells.

Assay [4] can be described thus: IUF_NPC2a_radial_glia_migration_120hr: Leibniz Research Institute for Environmental Medicine (IUF) 120-hour Neural Progenitor Cell Migration Assay for Radial Glia Migration (NPC2a) (AID 2284298). The procedure, abridged: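 Hoechst-stained nuclei imaged at 120 h; algorithm maps sphere core by densest nuclei, sets migration edge at density threshold, gives radial glia migration distance (um) per well vs DMSO. hNPC spheres (0.3 mm), PDL/laminin, DMEM/F12 3:1 + 1% N2.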

Assay [5] is described as follows: IUF_NPC2a_radial_glia_migration_72hr: Leibniz Research Institute for Environmental Medicine (IUF) 72-hour Neural Progenitor Cell Migration Assay for Radial Glia Migration (NPC2a) (AID 2284299). The procedure, abridged:
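Single 0.3 mm neurospheres were plated per well in N2 differentiation medium and exposed from the start of differentiation. After 72 hours, brightfield images were taken and radial glia migration from the sphere core edge was measured manually in four directions, averaged per well.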

Assay [6] in a line: IUF_NPC2b_neuronal_migration_120hr: Leibniz Research Institute for Environmental Medicine (IUF) 120-hour Neural Progenitor Cell Migration Assay for Neuron Migration (NPC2b) (AID 2284300). In short, it runs like this:
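hNPC spheres, PDL/laminin, DMEM:F12 3:1 + 1% N2, 37C/5% CO2; 7 concentrations + solvent control (DMSO ≤0.1%), 5 d exposure, half-feed day 3. Fix 120 h, TUBB3 ICC, HCI: mean neuron migration distance ÷ glia distance.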

Assay [7] can be described thus: IUF_NPC5_oligodendrocyte_differentiation_120hr: Leibniz Research Institute for Environmental Medicine (IUF) 120-hour Oligodendrocyte Differentiation Assay (NPC5) (AID 2284304; active = hit-call score of the fitted dose curve at least 0.9, where 1 is the maximum;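 note: primary human fetal neural progenitor spheres plated to migrate and differentiate; share of O4-positive cells among Hoechst nuclei found by CNN image analysis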). In short, it runs like this: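 hNPC spheres, fetal cortex GW 16-19; PDL/laminin, DMEM:F12 3:1 + 1% N2, 37C/5% CO2; 7 concentrations + solvent control, 5 d exposure, half-change day 3. Readout: %O4+ of Hoechst+ nuclei in migration area, CNN classification; DMSO baseline.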

Read-out in assay [8]: Collagen I, COL1A1 (gene 1277)
In words: BSK_MyoF_CollagenI: BioMAP Diversity Plus: MyoF Assay for Collagen I Biomarker Activity (AID 2284238). As to conditions: primary human lung fibroblasts. In short, it runs like this: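 ELISA readout of Collagen I after 24 h chemical treatment of primary human lung fibroblast cultures; gain of signal scored relative to DMSO vehicle baseline.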

Read-out in assay [9]: Collagen III, COL3A1 (gene 1281)
In words: BSK_MyoF_CollagenIII: BioMAP Diversity Plus: MyoF Assay for Collagen III Biomarker Activity (AID 2284239). The settings on record: primary human lung fibroblasts. In short, it runs like this: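 Lung fibroblast culture; 24 h compound exposure; collagen III by ELISA; gain-of-signal fit vs DMSO baseline.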

Read-out in assay [10]: Interleukin 17F (IL17F), IL17F (gene 112744)
In words: BSK_BT_xIL17F: BioMAP Diversity Plus: BT Assay for Interleukin 17F (IL17F) Biomarker Activity (AID 2284243). As to conditions: primary human B cells with PBMC. The procedure, abridged:
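Secreted IL-17F, read on LumineX xMAP beads, was taken as the endpoint. Cultures combined human B cells and peripheral blood mononuclear cells, sampled 24 hours after dosing, with DMSO serving as negative control.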

Read-out in assay [11]: Actin alpha 1 (ACTA1), ACTA1 (gene 58)
In words: BSK_MyoF_ACTA1: BioMAP Diversity Plus: MyoF Assay for Actin alpha 1 (ACTA1) Biomarker Activity (AID 2284244). The settings on record: primary human lung fibroblasts. The procedure, abridged: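 Cells were exposed to chemical for 24 h before a-SMA levels were quantified by ELISA in human lung fibroblasts. Increases were fitted against DMSO as negative control; parallel SRB staining (0.1% after 10% TCA fixation, 560 nm) assessed cytotoxicity.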

Read-out in assay [12]: Interleukin 2 (IL2), IL2 (gene 3558)
In words: BSK_BT_xIL2: BioMAP Diversity Plus: BT Assay for Interleukin 2 (IL2) Biomarker Activity (AID 2284245). The settings on record: primary human B cells with PBMC. In short, it runs like this:
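The BT system combines human B cells with peripheral blood mononuclear cells. Twenty-four hours after chemical dosing, secreted IL-2 was measured with xMAP bead technology, and responses were analyzed as increases over DMSO controls.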

Read-out in assay [13]: Basic fibroblast growth factor (bFGF), FGF2 (gene 2247)
In words: BSK_MyoF_bFGF: BioMAP Diversity Plus: MyoF Assay for Basic fibroblast growth factor (bFGF) Biomarker Activity (AID 2284246). The settings on record: primary human lung fibroblasts. The procedure, abridged: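 Chemicals are added to human lung fibroblast cultures and incubated 24 h. bFGF is then measured by ELISA, while parallel cultures receive SRB staining for total protein as a cytotoxicity check. Data are fitted upward against DMSO.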

Read-out in assay [14]: Collagen IV, COL4A1 (gene 1282)
In words: BSK_MyoF_CollagenIV: BioMAP Diversity Plus: MyoF Assay for Collagen IV Biomarker Activity (AID 2284247). As to conditions: primary human lung fibroblasts. The procedure, abridged:
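Human lung fibroblast system, 24 h chemical exposure. Endpoint: Collagen IV by ELISA, upward fit vs DMSO.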

Read-out in assay [15]: Plasminogen activator inhibitor-1 (PAI1), SERPINE1 (gene 5054)
In words: BSK_MyoF_PAI1: BioMAP Diversity Plus: MyoF Assay for Plasminogen activator inhibitor-1 (PAI1) Biomarker Activity (AID 2284256).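 Note: PAI-1 protein level measured by ELISA in fibroblast cultures; PAI-1 read 24 h after compound addition.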 The settings on record: primary human lung fibroblasts. In short, it runs like this: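 MyoF lung fibroblasts, human primary; compound 24 h; PAI-1 ELISA; positive-direction fit vs DMSO baseline; parallel SRB total-protein staining for cytotoxicity.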

Read-out in assay [16]: Interleukin-8 (IL8), CXCL8 (gene 3576)
In words: BSK_MyoF_IL8: BioMAP Diversity Plus: MyoF Assay for Interleukin-8 (IL8) Biomarker Activity (AID 2284261). As to conditions: primary human lung fibroblasts. The procedure, abridged: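 Lung fibroblasts (human primary) → chemical exposure → 24 h → IL-8 measured by ELISA. Signal increase scored versus DMSO control.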

Read-out in the next assay: Decorin, DCN (gene 1634)
In words: BSK_MyoF_Decorin: BioMAP Diversity Plus: MyoF Assay for Decorin Biomarker Activity (AID 2284265). As to conditions: primary human lung fibroblasts. In short, it runs like this: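 ELISA readout of decorin, 24 h post-dosing; primary human lung fibroblast (MyoF) culture; gain-of-signal fit vs DMSO baseline.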

Assay [17] can be described thus: BSK_MyoF_SRB: Viability Assessment in the BioMAP Diversity Plus: MyoF Assay (AID 2284267).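 Note: total protein by SRB absorbance in parallel cultures as cytotoxicity measure; cells assessed 24 h after compound addition.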 The settings on record: primary human lung fibroblasts. The procedure, abridged:
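Confluent human lung fibroblasts were exposed to test chemicals for 24 h. Parallel wells were then fixed in 10% TCA, stained with 0.1% sulforhodamine B and measured at 560 nm. DMSO served as baseline for curve fitting.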

Read-out in assay [18]: Matrix Metallopeptidase 1 (MMP1), MMP1 (gene 4312)
In words: BSK_MyoF_MMP1: BioMAP Diversity Plus: MyoF Assay for Matrix Metallopeptidase 1 (MMP1) Biomarker Activity (AID 2284268). As to conditions: primary human lung fibroblasts. In short, it runs like this:
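Cells: human lung fibroblasts. Exposure: 24 h chemical dosing. Detection: ELISA for MMP1. Analysis: upward fitting against DMSO negative control.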

Read-out in assay [19]: TIMP metallopeptidase inhibitor 1 (TIMP1), TIMP1 (gene 7076)
In words: BSK_MyoF_TIMP1: BioMAP Diversity Plus: MyoF Assay for TIMP metallopeptidase inhibitor 1 (TIMP1) Biomarker Activity (AID 2284269). The settings on record: primary human lung fibroblasts. In short, it runs like this:
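TIMP-1 levels were determined by ELISA in human lung fibroblasts treated for 24 h. DMSO served as negative control and baseline for upward curve fitting.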

For the molecule `CCOC(=O)CC(SP(=O)(OC)OC)C(=O)OCC` (stereo unspecified), the molecule was called inactive in assay [1], in assay [2], in [3], in assay [4], in assay [5] and in assay [6]. For the same molecule, in assay [7], the molecule was called inactive.
For `COP(=O)(NC(C)=O)SC` (stereo unspecified), the call in assay [1], in assay [2], in [3], in assay [4], in [5] and in assay [6] was inactive. For the same molecule, the outcome in assay [7] was inactive.
As for `C=C(C)[C@H]1Cc2c(ccc3c2O[C@@H]2COc4cc(OC)c(OC)cc4[C@@H]2C3=O)O1`, the concentration at half-maximal activity (AC50) is 0.0175 µM (active) in assay [1]; 0.159 µM (active) in assay [3]; 244 nM (active) and 3.4 nM (active) in assay [4]; 220 nM (active) and 4.24 nM (active) in assay [5]; 0.00958 µM (active) in [6]. The molecule was called inactive in assay [6].
For `CCOP(=S)(Oc1cnc(C(C)(C)C)nc1)OC(C)C` (stereo unspecified), the AC50 in assay [1] is 22.8 µM (active); in assay [2], 91.4 µM (active). The call in assay [1], in [2], in assay [3], in assay [4], in assay [5] and in assay [6] was inactive. Further, in assay [7], the result was inactive.
Consider `CN1COCN(Cc2cnc(Cl)s2)C1=N[N+](=O)[O-]`, for which the molecule was called inactive in assay [1], in [2], in assay [3], in assay [4], in [5] and in assay [6]. Besides, the outcome in assay [7] was inactive.
`CC1=NNC(=O)N(/N=C/c2cccnc2)C1`: the result in [1], in assay [2], in [4], in assay [5] and in [6] was inactive.
For `CCOP(=S)(OCC)Oc1cc(C)nc(C(C)C)n1`, the AC50 in assay [1] is 0.11 µM (active). Moreover, the outcome in assay [2], in assay [4], in [5], in [6] and in [7] was inactive.
On to `CCOP(=O)(OCC)Oc1cc(C)nc(C(C)C)n1`, for which the molecule was called inactive in assay [1], in assay [2], in [3], in [4], in assay [5] and in [6]. In assay [7], the outcome was inactive.
Turning to `CON=C(C(=O)OC)c1ccccc1CON=C(C)c1cccc(C(F)(F)F)c1`, the AC50 was 0.929 µM (active) in assay [1]; 50 µM (active) in assay [2]; 50 µM (active) in [3]; 11.8 µM (active) in assay [4]; 7.95 µM (active) in [7]. The molecule was called inactive in assay [5] and in [6].
`COP(=O)(OC)C(O)C(Cl)(Cl)Cl` (stereo unspecified): the molecule was called inactive in assay [1], in [3], in assay [4], in assay [5] and in assay [6]. Moreover, the AC50 in [2] was 15.5 µM (active).
Take `S=C1NCCN1`: the molecule was called inactive in [1], in assay [2], in assay [3], in assay [4], in assay [5] and in assay [6]. For the same molecule, the molecule was called inactive in [7].
On to `CN(C)[C@@H]1C(=O)C(C(N)=O)=C(O)[C@@]2(O)C(=O)C3=C(O)c4c(O)cccc4[C@@](C)(O)[C@H]3[C@H](O)[C@@H]12`, for which the outcome in assay [1], in assay [8], in assay [9], in assay [3], in assay [10] and in assay [11] was inactive. The outcome in assay [12] was “inactive”; in assay [13], “inactive”; in [14], “inactive”; in [15], “inactive”; in assay [16], “inactive”; with Decorin, DCN (gene 1634) it was “inactive”. The outcome in assay [17], in assay [18], in assay [19] and in assay [7] was inactive. The AC50 in assay [2] is 25.2 µM (active); in [4] it was 42.5 µM (active); in [5] it was 76.1 µM (active); in [6] it was 38.7 µM (active).
Turning to `CC(C)N(C(=O)SCC(Cl)=C(Cl)Cl)C(C)C`, the outcome in assay [1], in assay [2], in [3], in assay [5], in assay [6] and in [7] was inactive. Also, the AC50 in assay [4] is 4.18 µM (active).

These data come from PubChem BioAssay (EPA / NIEHS).
